Assay outcomes (PubChem)
Luc counter = Counterscreen for Luciferase (Kinase-Glo TM) Inhibition | AID 1379, 2008 | Kinase-Glo luciferase, ATP luminescence, 8 min | Potency, µM (highest dose often 38.3 µM), most hits filed as inhibitors | hit rate 0.28% among 200,000 | Luciferin 4-monooxygenase (Photuris pensylvanica), Q27757; note: nearly all actives have a fitted effect of over 60% in size
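Inhibition of Kinase-Glo luciferase light generation was assessed at 10 uM ATP in pH 7.2 imidazole buffer, with luminescence measured after eight minutes at ambient temperature.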
ALDH1A1 inh = qHTS Assay for Inhibitors of Aldehyde Dehydrogenase 1 (ALDH1A1); Potency, µM (doses to about 75.3 µM), most hits filed as inhibitors; hit rate 7.3% among 220,000; Aldehyde dehydrogenase 1A1 (Homo sapiens), P00352; Purified ALDH1A1, NADH fluorescence, propionaldehyde substrate; active = well fitted inhibition curve with a large enough effect, not every such curve was filed as active; inconclusive = small, poorly fitted or top-dose-only effect, or another doubt; inactive = no such curve, though single readings can be large or run the other way
Target sequence (P00352 whole entry, looked up): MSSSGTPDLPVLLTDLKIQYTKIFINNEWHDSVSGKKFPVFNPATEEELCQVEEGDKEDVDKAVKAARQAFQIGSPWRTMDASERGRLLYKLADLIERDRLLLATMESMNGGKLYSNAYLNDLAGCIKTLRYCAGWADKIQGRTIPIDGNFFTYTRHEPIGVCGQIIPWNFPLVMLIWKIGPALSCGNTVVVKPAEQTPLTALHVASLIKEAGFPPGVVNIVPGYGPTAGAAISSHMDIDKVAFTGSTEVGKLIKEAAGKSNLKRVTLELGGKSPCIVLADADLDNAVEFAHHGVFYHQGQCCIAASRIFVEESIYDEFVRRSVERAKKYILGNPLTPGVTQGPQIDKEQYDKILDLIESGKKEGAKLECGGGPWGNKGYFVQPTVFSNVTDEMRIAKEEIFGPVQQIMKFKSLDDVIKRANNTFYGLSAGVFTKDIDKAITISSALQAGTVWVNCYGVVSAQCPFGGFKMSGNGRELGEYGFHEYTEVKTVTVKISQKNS
LMNA splice mod = qHTS Assay for Modulators of Lamin A Splicing | hit rate 0.01% among 200,000 | HeLa LMNA splicing GFP/RFP minigene ratio, 48 h | Potency, µM (highest dose often 46.1 µM), actives largely listed as inhibitors; active = well fitted inhibition curve with a large enough effect in the signal ratio, with a control signal flat, not every such curve was filed as active; inconclusive = small, poorly fitted or top-dose-only effect, or effect the other way, or a change in a side signal; the % refers to the signal ratio
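S3 HeLa cells stably expressing lamin A-EGFP splicing minigene plus DsRed2, 600 cells/well, 48 h compound exposure at 37C. Laser-scanning cytometry; analysed as GFP (500-530 nm)/RFP (575-640 nm) total intensity ratio; 0.5% DMSO vehicle.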
HTT aggregate = qHTS Multiplex Assay to Identify Dual Action Probes in a Cell Model of Huntington: Aggregate Formation (GFP); PC12 HttQ103-GFP aggregates, Acumen cytometry, 40 h; Potency, µM (titrated, usually from 46.1 µM), actives largely listed as inhibitors; hit rate 1.1% among 220,000; AID 1688, 2009; note: nearly all actives have a fitted effect of over 60% in size
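PC12 cells with ecdysone-inducible HTT exon1 Q103-GFP, induced by 100 nM tebufenozide, given compounds in a concentration series. GFP aggregates (1–25 um, 6 SD above background) counted in lysates by laser-scanning cytometry, 488 nm excitation.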
HTT ATP protect = qHTS Multiplex Assay to Identify Dual Action Probes in a Cell Model of Huntington: Cytoprotection (ATP); PC12 HTT-Q103 induced, cytoprotection, ATP luminescence, 40 h; Potency, µM (series often up to 56.4 µM), usual class: activators; hit rate 0.14% among 230,000; AID 1471, 2008; note: nearly all actives have a fitted effect of over 45% in size
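Stable PC12 Q103-GFP cells in serum-supplemented, phenol red-free DMEM; induction by tebufenozide at 100 nM final; compound dose series; cell viability quantified luminescently from ATP.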
HPGD block = qHTS Assay for Inhibitors of HPGD (15-Hydroxyprostaglandin Dehydrogenase) | Potency, µM, hits mostly inhibitors | hit rate 4.3% among 150,000 | purified HPGD, NADH fluorescence kinetic, PGE2 substrate | 15-hydroxyprostaglandin dehydrogenase [NAD(+)] (Homo sapiens), P15428; active = well fitted inhibition curve with a large enough effect, not every such curve was filed as active; inconclusive = small, poorly fitted or top-dose-only effect, or another doubt; inactive = no such curve, though single readings can be large or run the other way
Target sequence (P15428 whole entry, looked up): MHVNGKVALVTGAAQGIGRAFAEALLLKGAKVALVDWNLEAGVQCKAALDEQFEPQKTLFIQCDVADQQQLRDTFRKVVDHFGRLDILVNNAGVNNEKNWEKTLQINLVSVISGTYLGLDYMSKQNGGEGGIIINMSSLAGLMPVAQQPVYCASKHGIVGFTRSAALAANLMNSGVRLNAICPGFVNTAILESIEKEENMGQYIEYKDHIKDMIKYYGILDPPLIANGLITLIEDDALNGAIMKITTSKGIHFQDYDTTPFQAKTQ
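20 nM HPGD preincubated 15 min at room temperature with compound in 50 mM Tris-HCl pH 8, 0.01% Tween 20. Started with 1 mM NAD+ and 30 uM prostaglandin E2; NADH fluorescence (360/450 nm) read 5 times over 30-s intervals, last minus first.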
Numbers stand for hits; . = inactive; ? = inconclusive; / = no result shown; ! = repeats disagree; [ ] = another dose, or the depositor's remark. A selection: hits, their analogues and other compounds. The true share with any hit is near 9%. Unless noted, calls come from the whole dose curve; as a rule, active = well fitted curve in the direction sought with a large enough effect; inconclusive = small, poorly fitted or top-dose-only effect, or another doubt; inactive = no such curve, though single readings can be large; an effect the other way counts as inactive or inconclusive.

SMILES	Luc counter	ALDH1A1 inh	LMNA splice mod	HTT aggregate	HTT ATP protect	HPGD block
N[C@H](Cn1ccc(=O)[nH]c1=O)C(=O)O	/	/	/	/	.[1.9 µM]	/
NC(N)=NOCCC(N)C(=O)O (stereo not drawn)	.	.	?	/	.	.
O=C(c1ccc2c(c1)ncn2-c1ccc(F)cc1F)N1CCC2(CC1)OCCO2	.	?	/	.	.	/
CC(C)Nc1ccc(Nc2ccccc2)cc1	/	8.9µM	1.4µM	.	.	.
COC(=O)c1ccc(N2C(=O)CC(N3CCC(O)(c4ccc(Br)cc4)CC3)C2=O)cc1 (stereo not drawn)	.	3.2µM	.	.	.	.
COc1ccccc1-c1n[nH]c(=S)n1Cc1ccco1	.	.	.	?	?	/
C=CCn1c(O)c(C=NCCN2CCNCC2)c(=O)[nH]c1=O	.	?	.	.[9.22 µM]	.	.
CS(=O)(=O)NNP(=O)(NNS(C)(=O)=O)NC(=O)c1ccccc1	/	.	/	.[9.22 µM]	.[10 µM]	/
CCC(C)N1C(=O)/C(=C/c2ccc3c(c2)CCN3CCCCl)C(=O)NC1=S (stereo not drawn)	.	0.22µM	?	.	.[10 µM]	25µM
C[N+](C)(C)CC(=O)[O-]	.	.	/	.	?	.
C[C@@H](C(=O)O)c1ccc(-c2ccccc2)c(F)c1	.	.	?	.	.	28.2µM
Oc1cc(O)c2c(c1)OC(c1cc(O)c(O)c(O)c1)C(O)C2 (stereo not drawn)	.	?	/	/	.	16µM
Cc1cc(NC(=O)c2cccn(Cc3cccc(Cl)c3)c2=O)no1	/	/	.	/	/	/
O=c1[nH]c(=O)n(CCC2=CCCCC2)c(O)c1C=NC1CCN(Cc2ccccc2)CC1	.	.	?	.	.	.
CN(C)C1C(=O)C(C(N)=O)=C(O)[C@@]2(O)C(=O)C3=C(O)c4c(O)cccc4[C@@](C)(O)C3[C@H](O)C12 (stereo partly drawn)	.	7.08µM	/	/	.[1.9 µM]	?
Oc1cc(Cl)c(Cl)c(Cl)c1Cl	/	.	/	/	.	?
CN1C(=O)C(=Cc2ccc(N3CCOCC3)o2)C(=O)N(C)C1=O	.	.	.	.	/	16µM
COc1cccc(-c2nc(CS(=O)CC(=O)N3CCC4(CC3)OCCO4)c(C)o2)c1 (stereo not drawn)	.	35µM	.	.	.	.
COc1cc2c(cc1OC)[C@@H]1C(=O)c3ccc(OC)c(CC=C(C)C)c3OC1CO2 (stereo partly drawn)	.	?	?	/	/	.
O=C(O)c1cc[c]([Hg][S]c2ncnc3nc[nH]c23)cc1	.[7.66 µM]	0.89µM	/	/	.[10 µM]	0.22µM
Cc1ccc(N=C(N(C)C)P(=O)(N(C)C)N(C)C)cc1	.	.	.	.	.[10 µM]	/
Brc1c(NC2=NCCN2)ccc2nccnc12	.	16µM!	?	.	?	22µM!
C=C1CC2C(CC[C@]3(C)C(=O)CCC23)[C@]2(C)C=CC(=O)C=C12 (stereo partly drawn)	.	28µM	?	.	?	.
CNCCc1c[nH]c2ccccc12	.	18µM	.	?	.	/
c1ccc(C2CC3CC4(CCCC4)N2O3)cc1 (stereo not drawn)	.	.	.	.	.	.
SMILES	Luc counter	ALDH1A1 inh	LMNA splice mod	HTT aggregate	HTT ATP protect	HPGD block
CCOc1ccc(N2C(=O)NC(=O)/C(=C/c3cnc(SC)nc3)C2=O)cc1	.	?	.	.	.	/
COc1ccc(C)cc1NC(=O)c1c(C)nn(Cc2ccccc2)c1Cl	.	.	.	.	.[10 µM]	.
CC1=CC(=O)OC2CC3OC4C[C@@H](C)C5OC6CC7O[C@]8(C)C/C=C\C9OC%10CC%11OC(CC(C)CO)CC(O)[C@]%11(C)OC%10CC9OC8C[C@]7(C)O[C@]6(C)CCC5OC4C[C@]3(C)OC12 (stereo partly drawn)	/	2.82µM	/	.[9.22 µM]	.[10 µM]	/
O=C1NC(=S)NC(=O)C1=Cc1cccc2cc3ccccc3cc12	.[7.66 µM]	?	/	.[9.22 µM]	.[10 µM]	.
CCCCCc1cc(O)c2c(c1)OC(C)(C)[C@@H]1CCC(C(=O)O)=C[C@H]21	/	.	/	/	.	/
O=S1(=O)N(CCN2CC=C(c3c[nH]c4cc(F)ccc34)CC2)c2cccc3c2N1CCC3	.	25µM	?	/	.[1.9 µM]	.
CCNCC1(c2ccc(OC)c(OC)c2)CCCC1	.	.	.	.	.[10 µM]	.
O=P(O)(O)c1ccccc1 (tested in a mixture with another compound)	.[7.66 µM]	.[13.5 µM]	/	/	.[10 µM]	.
O=C(c1cnn2c(C(F)(F)F)cc(-c3ccccc3)nc12)N1CCC2(CC1)OCCO2	.	?	.	.	.[10 µM]	.
C[C@]12CC[C@@H](O)C[C@@H]1CC[C@@H]1[C@@H]2CC[C@]2(C)C=CC[C@@H]12	/	?	/	/	.	/
Cc1ccc(O)cc1 (tested in a mixture with another compound)	.[7.66 µM]	.[13.5 µM]	/	/	.[10 µM]	.
COc1ccc(N=Cc2c(O)n(CC3CCCO3)c(=O)[nH]c2=O)cc1 (stereo not drawn)	.	?	.	.	.[10 µM]	?
O=C(O)CCn1cc(C=C2C(=O)NC(=S)NC2=O)c(-c2cccc(Cl)c2)n1	.	3.5µM	/	.[9.22 µM]	.[10 µM]	/
O=C1NC(=O)N(Cc2ccccc2)C(=O)/C1=C\c1ccco1	.	?	?	.	.[10 µM]	/
COc1ccc(C[C@@H]2NC[C@H](O)[C@@H]2OC(C)=O)cc1	.	.	?	/	.	.
O=c1[nH]c(=O)n(Cc2ccccc2)c(O)c1C=Nc1ccc(CN2CCOCC2)cc1	/	14µM	.	.	.	/
Cc1cccc(N2C(=O)NC(=O)/C(=C\c3cc(C)n(-c4sc5c(c4C#N)CCCC5)c3C)C2=O)c1C	.	0.251µM	.	5.01µM	.[10 µM]	3.98µM
CN1[C@@H](CC(=O)c2ccccc2)CCC[C@@H]1C[C@@H](O)c1ccccc1	.	.	.	/	.	.
COc1cccc(-c2cc(C(F)(F)F)n3nc(C(=O)N4CCC5(CC4)OCCO5)cc3n2)c1	.	12.6µM	.	.	.	11.2µM
CS/C(N)=C(C#N)/C(C#N)=C(\N)SC	.	7.1µM	/	/	.	?
O=C(CS(=O)C(c1ccccc1)c1ccccc1)NO (stereo not drawn)	/	/	/	.	.	/
O=c1c2ccccc2nc(CSc2ncnc3nc[nH]c23)n1-c1ccccc1	.	?	?	.	.	.
C[C@@]12CC[C@H]3[C@H](CCC4=CC(=O)CC[C@H]43)[C@H]1CC[C@H]2OC1(O)C(=O)c2ccccc2C1=O	.[7.66 µM]	0.32µM	/	/	.[10 µM]	.
O=c1[nH]c(=O)n(Cc2ccco2)c(O)c1C=NCc1ccco1	.	10µM	?	.	.	28.2µM
CC(NCc1cccc(Cl)c1Cl)C(O)c1ccccc1 (stereo not drawn)	.	.	.	.	.[10 µM]	.
CN1CCN(S(=O)(=O)c2cnc(Cl)c(Br)c2)CC1	.	2.5µM	?	.	.[10 µM]	.
COP(=S)(OC)SCN1C(=O)c2ccccc2C1=O	.	?	.	.	.	20µM
